# System: Vero E6 infected with SARS-CoV-2
# Assay: inhibition of SARS-CoV-2 cytopathic effect; higher = more antiviral protection, active = above 15
# Details: 100 nM; 48 h
row,Compound,inhibition of SARS-CoV-2 cytopathic effect
1,Cc1ccc(S(=O)(=O)Nc2ccc3c(c2)c(C(=O)C(F)(F)F)cn3CC(=O)N[C@@H](CC(C)C)C(=O)O)cc1,-1.37% (inactive)
2,Cc1ccc(-n2nc(C(C)(C)C)cc2NC(=O)NCc2cc(F)ccc2Oc2ccc3c(cnn3CCO)c2)cc1 [pexmetinib],0.01% (inactive)
3,Cc1cn([C@H]2C[C@H](N=[N+]=[N-])[C@@H](CO)O2)c(=O)[nH]c1=O [zidovudine],6.14% (inactive)
4,O=C1NC(c2ccccc2)(c2ccccc2)C(=O)N1COP(=O)(O)O [fosphenytoin],13.5% (inactive)
5,OC[C@@H](O)[C@@H](O)[C@@H](O)CO [ribitol],1.9% (inactive)
6,CN1C(=O)CCS(=O)(=O)C1c1ccc(Cl)cc1 (stereo not drawn) [chlormezanone],0.74% (inactive)
7,O=C(C1CCCCC1)N1CC(=O)N2CCc3ccccc3C2C1 (stereo not drawn) [praziquantel],1.39% (inactive)
8,O=C(NC1CCNCC1)[C@@H]1CC[C@@H]2CN1C(=O)N2OS(=O)(=O)O [relebactam],1.26% (inactive)

# Same assay, conditions: 833.33 nM; 48 h
row,Compound,inhibition of SARS-CoV-2 cytopathic effect
1,N#CC(=C(/N)Sc1ccccc1N)/C(C#N)=C(/N)Sc1ccccc1N,-3.9% (inactive)
2,CC(C)[C@@H]1C(=O)N(S(C)(=O)=O)[C@@H]2CCN(C(=O)/C=C/CN3CCCCC3)[C@H]21,-0.28% (inactive)
3,O=P(O)(O)C(Cl)(Cl)P(=O)(O)O [clodronic-acid],2.21% (inactive)
4,CCCCCCCC/C=C\CCCCCCCC(=O)NCCO [oleoylethanolamide],0.17% (inactive)
5,COc1cc2ncc(-c3ccccc3)nc2cc1OC [tyrphostin-AG-1296],-1.04% (inactive)
6,CNC[C@H](O)c1ccc(O)c(O)c1 [epinephrine],0.24% (inactive)
7,CC(=O)Nc1cccc(-n2c(=O)n(C3CC3)c(=O)c3c(Nc4ccc(I)cc4F)n(C)c(=O)c(C)c32)c1 [trametinib],-16.9% (inactive)
8,Cc1ccc2cc(-c3c(C)ccc(C(=O)c4c(-c5ccccc5)n(C)n(-c5ccccc5)c4=O)c3N)ccc2n1,2.1% (inactive)
9,Cc1csc2c(N[C@@H](C)CN3CCN(S(=O)(=O)c4ccc(Cl)c(Cl)c4)CC3)ncnc12 [LPA2-antagonist-1],1.34% (inactive)
10,Cc1[nH]nc(C(F)(F)F)c1Cc1sc2c(c1C(=O)N1C[C@](C)(O)CO1)c(=O)n(C)c(=O)n2C(C)C,0.45% (inactive)
11,COc1ccc(NS(=O)(=O)c2ccc(N)cc2)nn1 [sulfamethoxypyridazine],3.71% (inactive)
12,COc1ccc(C[C@H]2NC[C@H](O)[C@H]2OC(C)=O)cc1 [anisomycin],7.95% (inactive)
13,C=CCc1cccc(/C=N/NC(=O)CN2CCN(Cc3ccccc3)CC2)c1O,0.65% (inactive)
14,Cc1c(C(N)=O)cc([N+](=O)[O-])cc1[N+](=O)[O-] [dinitolmide],-2.22% (inactive)
15,CNC1CCCN(c2c(F)cc3c(=O)c(C(=O)O)cn(C4CC4)c3c2OC)C1 (stereo not drawn) [balofloxacin],1.72% (inactive)
16,CC1=NN(c2ccc(C)c(C)c2)C(=O)/C1=N\Nc1cccc(-c2cccc(C(=O)O)c2)c1O [eltrombopag],0.59% (inactive)
17,O=C(NCCCN1CCOCC1)c1ccc(Cl)cc1 [eprobemide],-1.08% (inactive)
18,O=c1c(O)c(-c2ccc(O)cc2)oc2cc(O)cc(O)c12 [kaempferol],1.56% (inactive)
19,CCCCCCCCCCCCCCCCCCN(CCCCCCCCCCCCCCCCCC)CCCN(CCO)CCO [avridine],-5.17% (inactive)
20,O=C1NC(=O)c2c1c1c3ccccc3[nH]c1c1[nH]c3ccccc3c21 [arcyriaflavin-a],-3.59% (inactive)

row,Compound,inhibition of SARS-CoV-2 cytopathic effect
1,CC(=O)OC[C@H]1O[C@@H](n2ccc(=O)[nH]c2=O)[C@H](OC(C)=O)[C@@H]1OC(C)=O [uridine-triacetate],-3.59% (inactive)
2,O=C(NC1CCOCC1)c1ccc(-c2cc(-c3c[nH]nc3-c3ccccn3)ccn2)cc1,4.34% (inactive)
3,O=C(NCC1CCCCN1)c1cc(OCC(F)(F)F)ccc1OCC(F)(F)F (stereo not drawn) [flecainide],3.98% (inactive)
4,O=C1Nc2ccccc2/C1=C1/Nc2ccccc2C1=O [indirubin],1.04% (inactive)
5,c1cnc2c([O][Ga]([O]c3cccc4cccnc34)[O]c3cccc4cccnc34)cccc2c1 [gallium-triquinolin-8-olate],4.98% (inactive)
6,CN1CCCC(n2nc(Cc3ccc(Cl)cc3)c3ccccc3c2=O)CC1 (stereo not drawn) [azelastine],-2.95% (inactive)
7,C[C@H]1C[C@@H]2[C@H]([C@@H](O)C[C@@]3(C)[C@H]2CC[C@]3(O)C(=O)COC(=O)CCC(=O)O)[C@@]2(C)C=CC(=O)C=C12 [methylprednisolone-sodium-succinate],-0.11% (inactive)
8,CN1C[C@@H](NS(=O)(=O)N(C)C)C[C@@H]2c3cccc4c3c(cn4C)C[C@H]21 [mesulergine],0.39% (inactive)
9,CCS(=O)(=O)N(Cc1cccnc1)c1cccc(-c2ccc(C#N)cc2)c1,4.38% (inactive)
10,COC(=O)[C@@H]1C[C@H](OC(C)=O)C(=O)[C@H]2[C@@]1(C)CC[C@H]1C(=O)O[C@H](c3ccoc3)C[C@]21C [salvinorin-A],-0.35% (inactive)
11,O=C(O)c1ccccc1Nc1cccc(OCc2ccc3ccccc3n2)c1,0.3% (inactive)
12,C/C=C/c1cc(OC)c(OC)cc1OC [alpha-asarone],-3.9% (inactive)
13,Cc1ccc(S(=O)(=O)Nc2ccc3c(c2)c(C(=O)C(F)(F)F)cn3CC(=O)N[C@@H](CC(C)C)C(=O)O)cc1,0.8% (inactive)
14,Cc1ccc(-n2nc(C(C)(C)C)cc2NC(=O)NCc2cc(F)ccc2Oc2ccc3c(cnn3CCO)c2)cc1 [pexmetinib],5.81% (inactive)
15,Cc1cn([C@H]2C[C@H](N=[N+]=[N-])[C@@H](CO)O2)c(=O)[nH]c1=O [zidovudine],2.68% (inactive)
16,O=C1NC(c2ccccc2)(c2ccccc2)C(=O)N1COP(=O)(O)O [fosphenytoin],1.24% (inactive)
17,OC[C@@H](O)[C@@H](O)[C@@H](O)CO [ribitol],3.1% (inactive)
18,CN1C(=O)CCS(=O)(=O)C1c1ccc(Cl)cc1 (stereo not drawn) [chlormezanone],0.68% (inactive)
19,O=C(C1CCCCC1)N1CC(=O)N2CCc3ccccc3C2C1 (stereo not drawn) [praziquantel],2.67% (inactive)
20,O=C(NC1CCNCC1)[C@@H]1CC[C@@H]2CN1C(=O)N2OS(=O)(=O)O [relebactam],-0.84% (inactive)
